# Assay results published in the supplement of paper PMC10849652.
# The full data set covers some 7,900 targets. This sample favours those with a hit. About 0.6% of all pairs of compound and target were hits. A number with no mark means an inactive call.
# How the values were obtained:
# Experiment in all cases: log2 fold change, soluble protein after heating vs DMSO (PISA); higher = thermal stabilisation; K562 cells, 10 uM, 30 min; active = over 0.2 and 3.5 SD of the protein, either way, in both replicates (recomputed)
# [1] = compound: NC(=O)Nc1cc(-c2cccc(F)c2)sc1C(=O)N[C@H]1CCCNC1
# How it was run: (§1)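 K562 cells at 2×10^6 cells/mL were treated with 10 μM compound for 30 min. Aliquots were heated for 3 min across 48°C-58°C, pooled, and extracted in PBS with 0.5% NP-40 at 4°C; soluble protein was the supernatant after 21,000xg for 90 min. Soluble protein was quantified by TMTpro 16plex LC-MS/MS with channel sums equalised, and reported as log2 fold change in thermal stability against DMSO controls, with values from duplicates.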
# [2] = compound: NC(=O)c1cnc(N[C@@H]2CCCC[C@@H]2N)nc1Nc1cccc(-n2nccn2)c1
# How it was run: as §1
# [3] = compound: NC1(c2ccc(-c3nc4ccn5c(=O)[nH]nc5c4cc3-c3ccccc3)cc2)CCC1
# How it was run: as §1
# [4] = compound: NCC(=O)Nc1ccc(-n2nc(C(F)(F)F)cc2-c2ccc3c(ccc4ccccc43)c2)cc1
# How it was run: as §1
# [5] = compound: Nc1ccccc1NC(=O)c1ccc(CNC(=O)OCc2cccnc2)cc1 [entinostat]
# How it was run: as §1
# [6] = compound: O=C(CCCCCCC(=O)Nc1ccccc1)NO [vorinostat]
# How it was run: as §1
# [7] = compound: O=C(CCCCCCNC(=O)c1cnc(N(c2ccccc2)c2ccccc2Cl)nc1)NO [citarinostat]
# How it was run: as §1
# [8] = compound: O=C(O)c1ccc2c(c1)nc(Nc1cccc(Cl)c1)c1ccncc12 [silmitasertib]
# How it was run: as §1
# [9] = compound: O=C1NC(=O)C(c2cnc3ccccn23)=C1c1cn2c3c(cc(F)cc13)CN(C(=O)N1CCCCC1)CC2
# How it was run: as §1
# [10] = compound: c1cc(OCCN2CCCCC2)cc(-c2n[nH]c3ccc(-c4nnc[nH]4)cc23)c1
# How it was run: as §1
# [11] = compound: c1cn2cc(-c3ccc4cn[nH]c4c3)nc(Nc3ccc(N4CCOCC4)cc3)c2n1 [entospletinib]
# How it was run: as §1
# UniProt Q00587, sequence (Q00587 whole entry, looked up): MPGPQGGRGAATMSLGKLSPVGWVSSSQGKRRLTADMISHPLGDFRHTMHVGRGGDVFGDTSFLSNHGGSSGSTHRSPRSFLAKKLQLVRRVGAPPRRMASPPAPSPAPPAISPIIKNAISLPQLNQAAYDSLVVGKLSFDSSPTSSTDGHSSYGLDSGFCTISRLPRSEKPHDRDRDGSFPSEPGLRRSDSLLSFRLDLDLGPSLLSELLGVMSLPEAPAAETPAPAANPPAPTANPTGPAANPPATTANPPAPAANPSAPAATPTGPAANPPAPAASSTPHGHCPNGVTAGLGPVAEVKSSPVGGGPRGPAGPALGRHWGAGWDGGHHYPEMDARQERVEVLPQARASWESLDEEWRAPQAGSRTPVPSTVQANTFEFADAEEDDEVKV
# UniProt Q96KA5, sequence (Q96KA5 whole entry, looked up): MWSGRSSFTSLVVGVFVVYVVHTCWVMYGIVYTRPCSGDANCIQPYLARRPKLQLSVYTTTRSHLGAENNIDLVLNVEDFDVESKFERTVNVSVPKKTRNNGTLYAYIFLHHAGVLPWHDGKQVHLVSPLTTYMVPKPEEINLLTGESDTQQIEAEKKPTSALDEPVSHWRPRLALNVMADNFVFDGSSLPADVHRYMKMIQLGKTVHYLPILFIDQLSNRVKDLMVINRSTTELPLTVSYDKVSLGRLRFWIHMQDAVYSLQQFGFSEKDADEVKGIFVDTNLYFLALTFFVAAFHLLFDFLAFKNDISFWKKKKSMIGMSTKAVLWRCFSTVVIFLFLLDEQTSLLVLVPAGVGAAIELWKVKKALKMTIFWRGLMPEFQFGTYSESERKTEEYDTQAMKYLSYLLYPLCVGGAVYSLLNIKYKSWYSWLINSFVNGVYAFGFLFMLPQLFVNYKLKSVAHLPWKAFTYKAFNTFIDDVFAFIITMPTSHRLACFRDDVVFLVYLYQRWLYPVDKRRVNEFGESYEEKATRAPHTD
# UniProt Q96JB5, sequence (Q96JB5 whole entry, looked up): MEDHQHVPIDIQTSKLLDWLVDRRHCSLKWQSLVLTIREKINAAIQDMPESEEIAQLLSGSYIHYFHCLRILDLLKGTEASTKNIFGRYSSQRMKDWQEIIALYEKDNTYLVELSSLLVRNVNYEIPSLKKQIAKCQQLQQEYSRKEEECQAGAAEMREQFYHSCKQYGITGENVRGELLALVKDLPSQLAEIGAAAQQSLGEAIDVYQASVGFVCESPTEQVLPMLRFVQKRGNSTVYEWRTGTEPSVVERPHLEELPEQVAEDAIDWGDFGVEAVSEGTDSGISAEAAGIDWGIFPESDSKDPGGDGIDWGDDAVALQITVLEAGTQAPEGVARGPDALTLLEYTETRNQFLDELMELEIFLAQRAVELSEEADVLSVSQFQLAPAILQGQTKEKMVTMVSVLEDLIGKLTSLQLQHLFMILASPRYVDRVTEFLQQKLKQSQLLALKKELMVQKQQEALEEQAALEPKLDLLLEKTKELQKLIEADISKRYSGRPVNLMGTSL
# UniProt Q99439, sequence (Q99439 whole entry, looked up): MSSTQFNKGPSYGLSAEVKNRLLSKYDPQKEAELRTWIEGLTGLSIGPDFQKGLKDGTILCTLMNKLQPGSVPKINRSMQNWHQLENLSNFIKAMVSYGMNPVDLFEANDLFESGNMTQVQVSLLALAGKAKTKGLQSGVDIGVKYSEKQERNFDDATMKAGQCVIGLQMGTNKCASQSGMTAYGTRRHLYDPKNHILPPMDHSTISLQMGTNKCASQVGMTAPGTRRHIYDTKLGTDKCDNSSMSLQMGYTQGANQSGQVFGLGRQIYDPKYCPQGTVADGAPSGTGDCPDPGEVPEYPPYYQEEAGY
# UniProt Q5T5Y3, sequence (Q5T5Y3 whole entry, looked up): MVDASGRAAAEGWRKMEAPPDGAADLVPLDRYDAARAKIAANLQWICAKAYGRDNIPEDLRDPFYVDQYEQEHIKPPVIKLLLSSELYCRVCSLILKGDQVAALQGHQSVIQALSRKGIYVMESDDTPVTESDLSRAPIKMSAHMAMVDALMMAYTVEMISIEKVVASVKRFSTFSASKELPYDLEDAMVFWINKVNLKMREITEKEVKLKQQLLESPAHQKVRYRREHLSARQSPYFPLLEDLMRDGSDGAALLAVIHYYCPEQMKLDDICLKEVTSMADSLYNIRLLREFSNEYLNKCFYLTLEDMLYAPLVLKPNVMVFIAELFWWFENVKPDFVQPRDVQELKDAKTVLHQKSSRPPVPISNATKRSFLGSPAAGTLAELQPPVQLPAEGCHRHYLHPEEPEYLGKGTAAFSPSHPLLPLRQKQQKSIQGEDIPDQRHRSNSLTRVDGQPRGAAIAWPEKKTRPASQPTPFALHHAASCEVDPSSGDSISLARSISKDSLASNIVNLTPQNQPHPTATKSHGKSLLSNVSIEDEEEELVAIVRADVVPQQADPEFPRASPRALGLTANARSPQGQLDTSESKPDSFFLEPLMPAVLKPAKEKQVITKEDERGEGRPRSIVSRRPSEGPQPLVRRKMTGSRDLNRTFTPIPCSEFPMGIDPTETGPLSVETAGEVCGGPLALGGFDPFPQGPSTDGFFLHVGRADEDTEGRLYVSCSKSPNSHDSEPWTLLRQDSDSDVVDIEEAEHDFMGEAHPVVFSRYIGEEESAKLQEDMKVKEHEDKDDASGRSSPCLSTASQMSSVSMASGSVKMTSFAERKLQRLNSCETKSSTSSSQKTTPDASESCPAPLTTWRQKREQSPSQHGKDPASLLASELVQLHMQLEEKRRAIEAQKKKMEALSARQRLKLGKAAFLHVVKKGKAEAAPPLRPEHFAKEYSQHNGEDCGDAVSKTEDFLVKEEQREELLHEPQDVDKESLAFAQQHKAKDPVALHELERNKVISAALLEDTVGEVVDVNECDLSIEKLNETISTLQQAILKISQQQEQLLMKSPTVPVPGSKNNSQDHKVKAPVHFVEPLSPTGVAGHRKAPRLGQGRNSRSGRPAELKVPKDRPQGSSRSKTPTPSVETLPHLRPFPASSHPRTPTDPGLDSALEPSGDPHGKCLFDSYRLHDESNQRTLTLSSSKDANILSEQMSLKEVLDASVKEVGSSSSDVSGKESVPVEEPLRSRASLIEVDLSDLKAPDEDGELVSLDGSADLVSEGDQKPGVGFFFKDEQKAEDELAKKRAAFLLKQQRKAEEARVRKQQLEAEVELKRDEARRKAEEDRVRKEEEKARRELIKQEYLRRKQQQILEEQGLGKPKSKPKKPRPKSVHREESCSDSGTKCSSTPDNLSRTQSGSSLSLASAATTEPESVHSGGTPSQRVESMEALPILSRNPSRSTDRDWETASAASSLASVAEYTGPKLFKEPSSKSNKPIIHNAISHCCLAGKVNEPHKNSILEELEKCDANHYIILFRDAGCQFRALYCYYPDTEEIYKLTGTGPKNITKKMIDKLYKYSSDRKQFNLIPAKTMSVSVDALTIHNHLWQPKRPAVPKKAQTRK
# UniProt Q9UKF6, sequence (Q9UKF6 whole entry, looked up): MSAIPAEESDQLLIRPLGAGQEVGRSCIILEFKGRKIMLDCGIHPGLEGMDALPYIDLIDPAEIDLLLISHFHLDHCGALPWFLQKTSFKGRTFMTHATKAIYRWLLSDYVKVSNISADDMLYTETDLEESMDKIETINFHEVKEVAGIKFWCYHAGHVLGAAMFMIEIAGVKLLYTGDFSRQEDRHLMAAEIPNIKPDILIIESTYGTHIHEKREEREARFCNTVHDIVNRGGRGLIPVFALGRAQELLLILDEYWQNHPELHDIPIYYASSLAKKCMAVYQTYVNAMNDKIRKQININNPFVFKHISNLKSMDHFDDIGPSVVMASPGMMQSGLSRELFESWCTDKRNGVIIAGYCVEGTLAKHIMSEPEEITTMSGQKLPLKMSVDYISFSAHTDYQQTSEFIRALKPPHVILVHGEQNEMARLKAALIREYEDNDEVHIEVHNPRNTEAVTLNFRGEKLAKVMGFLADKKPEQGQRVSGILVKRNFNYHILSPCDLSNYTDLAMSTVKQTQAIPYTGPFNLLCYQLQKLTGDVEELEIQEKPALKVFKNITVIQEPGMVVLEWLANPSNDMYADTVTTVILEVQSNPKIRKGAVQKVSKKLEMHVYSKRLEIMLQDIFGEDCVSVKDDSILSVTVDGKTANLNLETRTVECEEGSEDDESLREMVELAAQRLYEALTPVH
# UniProt Q8NHZ8, sequence (Q8NHZ8 whole entry, looked up): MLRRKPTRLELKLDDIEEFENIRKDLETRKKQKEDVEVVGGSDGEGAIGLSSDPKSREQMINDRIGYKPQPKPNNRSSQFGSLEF
# UniProt O75390, sequence (O75390 whole entry, looked up): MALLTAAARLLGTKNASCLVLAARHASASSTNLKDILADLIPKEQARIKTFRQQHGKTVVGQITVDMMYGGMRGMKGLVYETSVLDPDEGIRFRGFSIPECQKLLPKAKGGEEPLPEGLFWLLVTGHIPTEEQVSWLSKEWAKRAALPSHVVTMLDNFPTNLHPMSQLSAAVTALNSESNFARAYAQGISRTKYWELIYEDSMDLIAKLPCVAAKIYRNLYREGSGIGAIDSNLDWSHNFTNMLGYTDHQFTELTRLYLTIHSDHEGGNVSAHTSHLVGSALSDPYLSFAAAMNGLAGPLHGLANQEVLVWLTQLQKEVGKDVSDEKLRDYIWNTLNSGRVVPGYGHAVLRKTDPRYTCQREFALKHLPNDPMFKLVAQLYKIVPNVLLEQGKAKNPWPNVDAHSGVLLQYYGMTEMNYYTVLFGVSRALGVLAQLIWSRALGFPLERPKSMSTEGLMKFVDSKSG
# UniProt P24311, sequence (P24311 whole entry, looked up): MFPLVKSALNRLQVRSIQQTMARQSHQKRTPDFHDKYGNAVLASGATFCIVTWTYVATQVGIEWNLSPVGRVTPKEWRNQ
Target,log2 fold change [1],log2 fold change [2],log2 fold change [3],log2 fold change [4],log2 fold change [5],log2 fold change [6],log2 fold change [7],log2 fold change [8],log2 fold change [9],log2 fold change [10],log2 fold change [11]
CPSF3 (UniProt Q9UKF6),0.001,-0.05,-0.032,-0.058,-0.002,0.016,0.026,0.129,-0.006,-0.075,0
CPSF1 (UniProt Q10570),0.024,0.069,0.059,0.006,-0.023,0.012,-0.025,0.052,0.099,-0.139,0.037
CDK5RAP3 isoform 4 (UniProt Q96JB5),-0.025,-0.029,-0.092,-0.097,0.056,0.04,0.065,-0.004,-0.04,0.019,-0.057
CLPTM1L (UniProt Q96KA5),-0.007,0.007,-0.148,-0.019,0.025,0.023,0.044,0.02,-0.072,0.002,-0.025
COX7B (UniProt P24311),0.094,-0.001,-0.028,0.02,-0.054,0.012,-0.013,0.039,0.036,-0.026,0.005
CDC42EP1 (UniProt Q00587),-0.272,-0.258,-0.399,-0.063,0.1,0.158,0.108,-0.04,-0.118,-0.138,-0.089
CLPX (UniProt O76031),0.01,0.011,-0.031,-0.01,-0.019,0.007,0.011,0.022,0.058,-0.05,-0.002
CDC26 (UniProt Q8NHZ8),0.034,0.352,0.152,0.704 (active),0.097,0.019,-0.025,-0.003,0.007,-0.003,0.023
CNN2 (UniProt Q99439),-0.029,-0.031,-0.104,-0.052,0.08,0.029,0.061,0.062,-0.062,-0.026,-0.011
CS (UniProt O75390),-0.024,-0.087,-0.187,0.007,0.001,0.064,0.012,-0.039,0.003,-0.068,0.005
CAMSAP1 isoform 3 (UniProt Q5T5Y3),0.124,-0.048,-0.172,-0.466 (active),-0.29,-0.078,0.045,0.064,-0.028,-0.013,-0.003
